Shown are actives, neighbours in structure and some others; about 2.4% of the full set was active somewhere.
SENP8 block-1 – SENP8 protease inhibitors, primary screen, biochemical, luminescence; purified SENP8, Z-RLRGG-aminoluciferin cleavage; AID 2540, 2010; 1.2% of 330,000 active; Sentrin-specific protease 8 (Homo sapiens), Q96LD8; inhibition, % at 10 µM; in the data active = inhibition above about 50%
SENP8 block-2 – human SENP8 protease inhibitors, primary screen, biochemical, fluorescence, Nedd8 protein substrate, uHTS; Sentrin-specific protease 8 (Homo sapiens), Q96LD8; recombinant SENP8; inhibition, % at 20 µM; 0.64% of 360,000 active; in the data active = inhibition mostly above about 40%, no sharp cut-off; inactive = mostly below about 27%
Platelet DG rel – inhibitors of platelet dense granule secretion, primary screen, cell-based, MLPCN, human platelets | human platelet-rich plasma, SFLLRN dense granule ATP release, luminescence | inhibition, %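 (compounds screened at 7.5 µM in platelet-rich plasma)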 | 0.22% of 300,000 active | AID 1663, 2009;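 active = mean replicate score, as percent of positive control, at or above 50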
SENP7 inh – SENP7 protease inhibitors, primary screen, biochemical, luminescence, uHTS; Sentrin-specific protease 7 (Homo sapiens), Q9BQF6; recombinant SENP7, Z-RLRGG-aminoluciferin luminescence, 40 min; inhibition, % at 5 µM; 1.5% of 330,000 active; AID 434973, 2010;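 active = inhibition above about 50% at the single test dose, limit read from the data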;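 also: plate controls were DMSO with enzyme for no effect and no enzyme buffer wells for full effect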
SENP6 inh – SENP6 protease inhibitors, primary screen, biochemical, luminescence, uHTS | Sentrin-specific protease 6 (Homo sapiens), Q9GZR1 | 1.8% of 330,000 active | Recombinant SENP6 catalytic domain, aminoluciferin luminescence | inhibition, % at 10 µM;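 active = inhibition above about 50% at the single tested dose, limit read from the data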;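 also: plate controls were DMSO wells with enzyme for no effect and DMSO wells lacking enzyme for full effect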
Target sequence (Q9GZR1 628-1112 limits assumed): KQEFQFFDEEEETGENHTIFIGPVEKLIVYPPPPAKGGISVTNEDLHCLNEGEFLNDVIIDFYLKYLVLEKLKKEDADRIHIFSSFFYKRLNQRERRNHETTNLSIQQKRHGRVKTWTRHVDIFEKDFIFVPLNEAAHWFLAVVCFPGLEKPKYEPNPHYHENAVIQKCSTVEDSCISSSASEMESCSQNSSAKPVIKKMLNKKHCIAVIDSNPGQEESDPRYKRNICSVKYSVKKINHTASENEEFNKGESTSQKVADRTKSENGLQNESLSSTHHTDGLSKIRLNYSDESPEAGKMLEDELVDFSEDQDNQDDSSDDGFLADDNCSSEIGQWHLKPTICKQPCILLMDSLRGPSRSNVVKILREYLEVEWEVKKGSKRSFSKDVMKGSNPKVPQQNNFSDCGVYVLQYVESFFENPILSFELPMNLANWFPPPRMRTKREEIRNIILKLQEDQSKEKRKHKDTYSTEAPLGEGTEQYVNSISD
SENP8 conf – SENP8 protease inhibitors, retest, confirmation, biochemical, luminescence, single concentration. shares compounds with SENP7 inh. Recombinant SENP8, Z-RLRGG-aminoluciferin luminescence, 60 min. inhibition, % at 12.5 µM. 40% of 6,200 active;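 active = mean inhibition across replicates above about 50%, limit read from the data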
SENP6 conf – SENP6 protease inhibitors, confirmation, biochemical, luminescence, single concentration; shares compounds with SENP7 inh; recombinant SENP6, Z-RLRGG-aminoluciferin luminescence; inhibition, % at 12.5 µM; 58% of 6,200 active; AID 488915, 2010
SENP7 conf – SENP7 protease inhibitors, retest, confirmation, biochemical, luminescence, single concentration. 69% of 6,200 active. shares compounds with SENP7 inh. recombinant SENP7, Z-RLRGG-aminoluciferin luminescence, 40 min. AID 488917, 2010. inhibition, % at 12.5 µM
Casp3 SENP sel – caspase-3 protease inhibitors, confirmation, selectivity assay for SENP inhibitor project, biochemical, single concentration; purified caspase-3, Z-DEVD-aminoluciferin luminescence, 60 min; inhibition, % at 12.5 µM; 60% of 6,200 active; AID 488918, 2010; shares compounds with SENP7 inh;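 active = mean inhibition above about 50%, limit read from the data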;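 also: plate controls were enzyme with DMSO for no effect and wells without caspase-3 for full effect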
SENP luc ctr – counter-screen for SENP inhibitors: luminescence interference; inhibition, % at 12.5 µM; Pre-incubated SENP8/Z-RLRGG-aminoluciferin, luciferase luminescence interference; 39% of 6,200 active; shares compounds with SENP7 inh;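 active = mean inhibition above about 50% when retested at one dose, limit read from the data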;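 also: plate controls were DMSO wells with completed reaction for no effect and substrate without enzyme for full effect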
An asterisk follows results filed as active.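 The calls were made as follows, unless noted: active = mean inhibition above about 50% in the one-dose retest (limit read from the data); inactive = the rest.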

C=C(C)CNC(=O)C1CCC(=O)N(CCCc2ccccc2)C1 (configuration not stated) was read as SENP8 block-2 12.3 and Platelet DG rel -2.6.
`COc1ccc(C(=O)NN/C(C)=C/C(=O)c2ccccc2)cc1` gave SENP8 block-1 3.3, SENP8 block-2 11.4, Platelet DG rel -12.4, SENP7 inh 7.5 and SENP6 inh -15.0.
Screening Cc1cccc(/C=N/NC(=O)Cc2ccc(Cl)cc2)c1O returned SENP8 block-1 16.2, SENP8 block-2 -18.7, Platelet DG rel 1.6, SENP7 inh -1.0 and SENP6 inh -20.3.
Nc1ccc(C(=O)Nc2nc3ccccc3s2)cc1 was read as SENP8 block-1 90.9*, SENP8 block-2 -425.6, Platelet DG rel 4.7, SENP7 inh 93.8*, SENP6 inh 90.8*, SENP8 conf 95.0*, SENP6 conf 95.0*, SENP7 conf 100.9*, Casp3 SENP sel 86.2* and SENP luc ctr 90.6*.
Screening O=C(CC1NCCNC1=O)NC1Cc2ccccc2C1 (configuration not stated) returned SENP8 block-1 -0.3, SENP8 block-2 9.6, Platelet DG rel -15.3, SENP7 inh -3.1 and SENP6 inh -17.1.
COc1ccc(N=Nc2ccc(CO)cc2)cc1 was read as SENP8 block-1 40.0, SENP8 block-2 29.1, Platelet DG rel 2.5, SENP7 inh 65.8*, SENP6 inh 50.6*, SENP8 conf 61.1*, SENP6 conf 58.4*, SENP7 conf 83.4*, Casp3 SENP sel 59.6* and SENP luc ctr 47.0.
Screening Cc1ccccc1-c1nnc(-c2ccc(Cl)cc2)o1 returned SENP8 block-1 57.6*, SENP8 block-2 16.7, Platelet DG rel -0.6, SENP7 inh 75.2*, SENP6 inh 10.2, SENP8 conf 19.8, SENP6 conf 16.7, SENP7 conf 22.6, Casp3 SENP sel 13.4 and SENP luc ctr -3.1.
For N/C(=N\OC(=O)/C=C/c1ccccc1Cl)c1ccccn1 the results were SENP8 block-1 85.7*, SENP8 block-2 -11.9, Platelet DG rel 14.6, SENP7 inh 88.9*, SENP6 inh 94.8*, SENP8 conf 90.7*, SENP6 conf 90.1*, SENP7 conf 100.1*, Casp3 SENP sel 85.3* and SENP luc ctr 87.5*.
`CCOC(=O)C1CCCN(C(=O)Cc2ccc(OC)c(OC)c2)CC1` (configuration not stated) gave SENP8 block-2 23.6.
For O=C1Nc2ccccc2C(=O)N(C2CCCC2)C1C(=O)NC1CC1 (configuration not stated) the results were SENP8 block-2 18.8.
For Cc1ccccc1-c1nc(-c2ccc(Br)o2)no1 the results were SENP8 block-1 58.4*, SENP8 block-2 14.0, Platelet DG rel 1.3, SENP7 inh 66.8*, SENP6 inh 71.7*, SENP8 conf 21.6, SENP6 conf 64.3*, SENP7 conf 86.4*, Casp3 SENP sel 44.7 and SENP luc ctr 37.7.
Screening O=C(/C=C/c1ccc(Cl)c(Cl)c1)N1CCc2ccccc21 returned SENP8 block-1 -12.4, SENP8 block-2 15.3, Platelet DG rel 1.2, SENP7 inh 66.4*, SENP6 inh 9.2, SENP8 conf -12.6, SENP6 conf -8.0, SENP7 conf -6.5, Casp3 SENP sel 8.0 and SENP luc ctr 0.6.
COc1ccc(NC(=O)c2cc(-c3ccccc3Cl)no2)cc1 was read as SENP8 block-1 1.0, SENP8 block-2 14.3, Platelet DG rel 6.4, SENP7 inh -0.8 and SENP6 inh -2.7.
Screening Cc1cnc(NC(=O)C2COc3ccccc3O2)s1 (configuration not stated) returned SENP8 block-1 52.0*, SENP8 block-2 5.7, Platelet DG rel -4.5, SENP7 inh 65.2*, SENP6 inh 57.9*, SENP8 conf 69.2*, SENP6 conf 67.8*, SENP7 conf 89.4*, Casp3 SENP sel 79.4* and SENP luc ctr 72.6*.
For Cc1ccc(C(=O)OCC(=O)NC(C)c2ccccc2)s1 (configuration not stated) the results were SENP8 block-1 -10.5, SENP8 block-2 5.7, SENP7 inh 4.5 and SENP6 inh -2.3.
Screening CCc1cc(=O)oc2c3c(cc(OCC(=O)NCc4ccncc4)c12)OC(C)(C)CC3 returned SENP8 block-1 8.5, SENP8 block-2 -206.4, Platelet DG rel -0.8, SENP7 inh -3.1, SENP6 inh 51.6*, SENP8 conf 9.4, SENP6 conf 7.3, SENP7 conf 1.3, Casp3 SENP sel -1.7 and SENP luc ctr -4.4.
COc1ccc(OC)c(-n2c(N)c(C(=O)NCC3CCCO3)c3nc4ccccc4nc32)c1 (configuration not stated) was read as SENP8 block-2 -477.5 and Platelet DG rel 13.9.
`O=C(c1cc(-c2cccc(O)c2)on1)N1CCOCC1` gave SENP8 block-1 26.4, SENP8 block-2 14.8, Platelet DG rel 14.2, SENP7 inh 46.8, SENP6 inh 62.7*, SENP8 conf 48.0, SENP6 conf 41.7, SENP7 conf 69.8*, Casp3 SENP sel 78.0* and SENP luc ctr 59.0*.
`COc1cccc(OCc2nc3c4cnn(-c5ccccc5)c4ncn3n2)c1` gave SENP8 block-1 6.2, SENP8 block-2 -95.8, Platelet DG rel -7.0, SENP7 inh 73.2*, SENP6 inh -22.5, SENP8 conf -7.5, SENP6 conf 1.4, SENP7 conf 12.3, Casp3 SENP sel 21.0 and SENP luc ctr 4.0.
Screening NC(=O)c1ccccc1-c1nc(-c2ccccc2)no1 returned SENP8 block-1 -16.6, SENP8 block-2 18.5, Platelet DG rel -0.6, SENP7 inh 3.7 and SENP6 inh -42.0.
